Assay results from PubChem BioAssay (Tox21).
Records with an inconclusive call do not appear. The source made the active and inactive calls. Unless noted, calls follow the shape of the dose curve; as a rule, active = well fitted curve in the direction sought with a large enough effect in the repeat runs; inconclusive = weak or mixed curves; inactive = no such curve, though single readings can be large; an effect the other way counts as inactive or inconclusive.

How the values were obtained:
[1] = qHTS assay for small molecules that induce genotoxicity in human embryonic kidney cells expressing luciferase-tagged ATAD5 (AID 651632); also: nearly all actives have a fitted effect of over 15% in size; also: potency is read from the fitted curve at half-maximal effect
Method in brief: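 Reporter cells (HEK293T) express luciferase-tagged ATAD5, a protein that accumulates after DNA damage. Treat 16 hr at 37C/5% CO2, add Amplite, wait 30 min at RT, and read luminescence.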

[2] = qHTS assay for small molecule agonists of the p53 signaling pathway - cell viability (AID 651633; calls by dose curve;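 also: p53RE-bla HCT reporter cells with a stable beta-lactamase p53 reporter; series mostly up to about 83 µM; nearly all actives have a fitted effect of over 30% in size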)
Method in brief: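 Viability counter-read: CellTiter-Glo luminescence (30 min, room temperature) in the same p53RE-bla plates. These plates had been exposed to compounds for 16 h at 37 C.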

[3] = qHTS assay for small molecules that induce genotoxicity in human embryonic kidney cells expressing luciferase-tagged ATAD5 - cell viability (AID 651634; calls by dose curve; also: nearly all actives have a fitted effect of over 25% in size)
Method in brief: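 Seeding of 2,000 HEK293T ATAD5-luciferase cells per well preceded pin-tool compound transfer. Plates sat 15.5 hr at 37C under 5% CO2, then fluorescence was read after 30 min with CellTiter-Fluor.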

[4] = qHTS assay for small molecule disruptors of the mitochondrial membrane potential - cell viability (AID 720634; calls by dose curve;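 also: human HepG2 liver cancer cells; series mostly up to about 83 µM; nearly all actives have a fitted effect of over 20% in size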)
Method in brief: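 Measuring cytotoxicity alongside mitochondrial potential, the screen quantified ATP by luminescence in HepG2 cells after 1 hr compound incubation and a 30 min room-temperature CellTiter-Glo step.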

[5] = qHTS assay for small molecule disruptors of the mitochondrial membrane potential (AID 720635)
Method in brief: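 Mitochondrial membrane potential tracked with Mito-MPS dye, red aggregates (ex 540/em 590 nm) against green monomers (ex 490/em 535 nm). Compound treatment 1 hr at 37C, dye 30 min in HepG2.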

[6] = qHTS assay to test for compound auto fluorescence at 535 nm (green) in HepG2 cells (AID 720675)
[7] = qHTS assay to test for compound auto fluorescence at 460 nm (blue) in HEK293 cells (AID 720678)
Method in brief: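 Auto fluorescence in the blue band was quantified as triamterene equivalency. HEK293 cells were seeded at 2,000/well, dosed after a 4-5 hr attachment, and kept overnight at 37C before the 405/460 nm reading.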

[8] = qHTS assay to test for compound auto fluorescence at 590 nm (red) in HEK293 cells (AID 720679)
Method in brief: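 Autofluorescence equivalency to Rose Bengal sodium, 540/590nm, in HEK293 cells exposed overnight to 23 nL compound per well.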

[9] = qHTS assay to test for compound auto fluorescence at 535 nm (green) in HEK293 cells (AID 720680)
[10] = qHTS assay to test for compound auto fluorescence at 535 nm (green) in HEK293 cell free culture (AID 720682)
Method in brief: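 Using fluorescein as calibrant, autofluorescence was quantified at 485/535 nm in cell-free DMEM containing 10% FBS after pintool addition of compound or vehicle.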

[11] = qHTS assay to test for compound auto fluorescence at 590 nm (red) in HEK293 cell free culture (AID 720683)
Method in brief: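 Red-channel autofluorescence of compounds in culture medium (DMEM, 10% FBS), no cells, measured at 540/590 nm. Rose Bengal sodium is the reference fluorophore for equivalence.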

[12] = qHTS assay to test for compound auto fluorescence at 590 nm (red) in HepG2 cell free culture (AID 720684)
Method in brief: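 Steps: dispense MEM/10% FBS medium, no cells; pin compound or DMSO vehicle; read red channel, Ex/Em 540/590 nm. Output given as Rose Bengal sodium equivalents.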

[13] = qHTS assay to test for compound auto fluorescence at 460 nm (blue) in HepG2 cell free culture (AID 720685)
Method in brief: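 Compound (23 nL) or DMSO pinned into cell-free MEM with 10% FBS; blue fluorescence read at 405/460 nm excitation/emission, expressed as auto-fluorescence equivalency to triamterene.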

[14] = qHTS assay to test for compound auto fluorescence at 535 nm (green) in HepG2 cell free culture (AID 720686)
[15] = qHTS assay to test for compound auto fluorescence at 460 nm (blue) in HepG2 cells (AID 720687)
Method in brief: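 Blue-channel autofluorescence (Ex/Em 405/460 nm, triamterene-equivalent) was measured after 1 hr compound exposure at 37 C, 5% CO2. Cells were HepG2, plated overnight at 37 C in MEM plus 10% FBS.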

[16] = target: Glucocorticoid receptor (Homo sapiens) (UniProt P04150); assay: qHTS assay to identify small molecule agonists of the glucocorticoid receptor (GR) signaling pathway (AID 720691; active = well fitted activation curve with a large enough effect in the signal ratio in the repeat runs, not every such curve was filed as active; the % refers to the signal ratio)
Method in brief: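 Reporter read-out: fluorescence intensity following 2 h room-temperature LiveBLAzer B/G FRET substrate loading. Prior step: GR-bla HeLa cells held 4 h, then treated 18 h at 37 C.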

[17] = target: Glucocorticoid receptor (Homo sapiens) (UniProt P04150); assay: qHTS assay to identify small molecule antagonists of the glucocorticoid receptor (GR) signaling pathway (AID 720692; active = well fitted inhibition curve with a large enough effect in the signal ratio in the repeat runs, not every such curve was filed as active; the % refers to the signal ratio)
Method in brief: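 Dexamethasone (5 nM final) stimulated a stably integrated GRE-beta-lactamase reporter in HeLa cells during 18 h co-incubation with compounds; signal was quantified as fluorescence intensity of B/G FRET substrate after 2 h.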

[18] = qHTS assay to test for compound auto fluorescence at 590 nm (red) in HepG2 cells (AID 720674)
Method in brief: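 We screened compounds on adherent HepG2 cells, incubating them for an hour at 37 C in 5% CO2 before reading emission at 590 nm under 540 nm excitation; values reflect equivalence to Rose Bengal sodium fluorescence.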

[19] = qHTS assay to test for compound auto fluorescence at 460 nm (blue) in HEK293 cell free culture (AID 720681)
Method in brief: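 Blue fluorescence (Ex 405/Em 460 nm, triamterene-equivalent) was read immediately after pin transfer of compound or DMSO into medium (DMEM, 10% FBS) without cells.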

[20] = qHTS assay for small molecule agonists of the p53 signaling pathway (AID 651631; calls by dose curve; also: nearly all actives have a fitted effect of over 15% in size)
Method in brief: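 Stably transfected HCT-116 cells (beta-lactamase behind p53 response elements) get compounds after a 5 h settling period; 16 h later at 37 °C, FRET substrate is loaded and fluorescence read after 2 h.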
% is scaled to controls: 0 for no effect and ±100 for the full control effect.

Sequence of Glucocorticoid receptor (Homo sapiens) (P04150 whole entry, looked up): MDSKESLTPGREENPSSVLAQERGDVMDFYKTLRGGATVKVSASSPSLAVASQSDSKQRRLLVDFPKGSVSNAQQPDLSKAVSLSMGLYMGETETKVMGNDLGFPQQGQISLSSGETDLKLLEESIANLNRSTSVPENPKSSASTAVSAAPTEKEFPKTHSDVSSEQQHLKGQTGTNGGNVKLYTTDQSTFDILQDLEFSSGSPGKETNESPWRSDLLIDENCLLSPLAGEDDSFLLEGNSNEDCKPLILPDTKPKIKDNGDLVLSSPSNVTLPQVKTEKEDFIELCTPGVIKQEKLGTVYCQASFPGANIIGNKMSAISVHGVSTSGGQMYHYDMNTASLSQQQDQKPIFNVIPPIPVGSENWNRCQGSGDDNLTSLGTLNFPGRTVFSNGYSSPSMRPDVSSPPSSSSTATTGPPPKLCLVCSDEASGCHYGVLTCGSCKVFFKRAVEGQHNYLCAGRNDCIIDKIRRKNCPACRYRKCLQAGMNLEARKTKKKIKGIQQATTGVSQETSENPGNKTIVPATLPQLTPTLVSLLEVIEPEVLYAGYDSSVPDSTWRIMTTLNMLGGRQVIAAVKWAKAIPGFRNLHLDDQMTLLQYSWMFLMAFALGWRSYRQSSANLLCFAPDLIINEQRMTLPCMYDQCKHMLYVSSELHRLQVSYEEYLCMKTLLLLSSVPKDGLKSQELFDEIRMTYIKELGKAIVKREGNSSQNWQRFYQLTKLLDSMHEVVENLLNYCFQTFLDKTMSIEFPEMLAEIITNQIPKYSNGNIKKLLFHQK

CCCCCCCCCCCCCCBr
inactive: Potency [1] | outcome [2] | outcome [3] | outcome [4] | Potency [5] | outcome [6] | outcome [7] | outcome [8] | outcome [9] | outcome [10] | outcome [11] | outcome [12] | outcome [13] | outcome [14] | outcome [15] | Potency [16] | outcome [17]

COCc1nnc(-c2ccc[n+]([O-])c2)n1-c1c(Cl)c(Cl)cc2[nH]c(=O)c(=O)[nH]c12
inactive: Potency [1] | outcome [2] | outcome [3] | outcome [4] | Potency [5] | outcome [18] | outcome [6] | outcome [7] | outcome [8] | outcome [19] | outcome [10] | outcome [11] | outcome [12] | outcome [13] | outcome [14] | outcome [15]

CC(CC(=O)Cl)CC(C)(C)C (stereo not drawn)
inactive: Potency [1] | outcome [2] | outcome [3] | outcome [4] | outcome [18] | outcome [6] | outcome [7] | outcome [8] | outcome [9] | outcome [19] | outcome [10] | outcome [11] | outcome [12] | outcome [13] | outcome [14] | outcome [15]

CCCCS
inactive: Potency [20] | outcome [2] | outcome [3] | Potency [5] | outcome [18] | outcome [6] | outcome [7] | outcome [8] | outcome [9] | outcome [10] | outcome [11] | outcome [12] | outcome [13] | outcome [14] | outcome [15] | outcome [17]

CC(=O)OC/C=C(/C)CCC=C(C)C
inactive: Potency [1] | outcome [2] | outcome [3] | outcome [4] | Potency [5] | outcome [18] | outcome [6] | outcome [7] | outcome [8] | outcome [9] | outcome [19] | outcome [10] | outcome [11] | outcome [12] | outcome [13] | outcome [14] | Potency [16] | outcome [17]

CC(=O)SCC(CC(=O)c1ccc(C)cc1)C(=O)O (stereo not drawn)
inactive: Potency [1] | outcome [2] | outcome [3] | outcome [4] | outcome [18] | outcome [6] | outcome [7] | outcome [8] | outcome [19] | outcome [10] | outcome [11] | outcome [12] | outcome [13] | outcome [14] | outcome [15] | outcome [17]

Nc1nc(Cl)cc(Cl)n1
inactive: Potency [1] | outcome [2] | outcome [3] | outcome [4] | Potency [5] | outcome [18] | outcome [6] | outcome [7] | outcome [8] | outcome [19] | outcome [10] | outcome [11] | outcome [12] | outcome [13] | outcome [14] | outcome [15] | outcome [17]

C[n+]1ccccc1/C=N/O
inactive: Potency [20] | outcome [2] | outcome [3] | Potency [5] | fluorescence, relative to Rose Bengal [18] 0.247% [at 18.6 µM] | fluorescence, % of fluorescein control [6] -0.126% [at 18.6 µM] | fluorescence, % of triamterene [7] -0.0874% [at 18.6 µM] | fluorescence, % of fluorescent control [8] -1.07% [at 18.6 µM] | fluorescence, % of fluorescein [9] -0.0429% [at 18.6 µM] | fluorescence, % of fluorescent control [19] 0.0506% [at 18.6 µM] | activity change [10] -0.0149% [at 18.6 µM] | fluorescence, % of fluorescent control [11] -0.29% [at 18.6 µM] | fluorescence, % of Rose Bengal [12] -0.356% [at 18.6 µM] | fluorescence, % of fluorescent control [13] -0.0014% [at 18.6 µM] | fluorescence, % of fluorescent control [15] 0.0546% [at 18.6 µM] | Potency [16] | outcome [17]

O=c1c(O)c(O)c1=O
inactive: Potency [20] | outcome [2] | outcome [3] | Potency [5] | outcome [18] | outcome [6] | outcome [7] | outcome [8] | outcome [9] | outcome [19] | outcome [10] | outcome [11] | outcome [12] | outcome [13] | outcome [14] | outcome [15] | outcome [17]

CCCCCCC(=O)c1ccccc1
inactive: Potency [1] | outcome [2] | outcome [3] | outcome [4] | Potency [5] | outcome [18] | outcome [6] | outcome [7] | outcome [8] | outcome [9] | outcome [19] | outcome [10] | outcome [11] | outcome [12] | outcome [13] | outcome [15]

O=S(=O)(O)c1cc(I)c(O)c2ncccc12
inactive: Potency [1] | outcome [2] | outcome [3] | outcome [4] | Potency [5] | outcome [18] | outcome [6] | outcome [7] | outcome [8] | outcome [9] | outcome [19] | outcome [10] | outcome [11] | outcome [12] | outcome [13] | outcome [14] | outcome [15]

O=C(O)Cc1c(Cl)ccc(Cl)c1Cl
inactive: Potency [1] | outcome [2] | outcome [3] | outcome [4] | outcome [18] | outcome [6] | outcome [7] | outcome [8] | outcome [9] | outcome [10] | outcome [11] | outcome [12] | outcome [13] | outcome [14]

C/C(=N\O)c1ccc(OCC(=O)N2CCCCC2)cc1
inactive: outcome [2] | outcome [3] | outcome [4] | outcome [18] | outcome [6] | outcome [7] | outcome [8] | outcome [9] | outcome [19] | outcome [10] | outcome [11] | outcome [12] | outcome [13] | outcome [14] | outcome [15]
active: Potency [1] 23.7 µM

CCCCCCCCCCCCCCCCN(C)C
inactive: activation [20] -4.5% [at 8.3 µM] | activity change, negative = cytotoxicity [2] 8.53% [at 8.08 µM] | activity, negative = cytotoxicity [3] -13.5% [at 8.08 µM] | fluorescence, relative to Rose Bengal [18] 0.017% [at 3.72 µM] | fluorescence, % of fluorescein control [6] -0.0084% [at 3.72 µM] | fluorescence, % of triamterene [7] -0.0322% [at 3.72 µM] | fluorescence, % of fluorescent control [8] -0.181% [at 3.72 µM] | fluorescence, % of fluorescein [9] 0.0696% [at 3.72 µM] | fluorescence, % of fluorescent control [19] -0.0334% [at 3.72 µM] | activity change [10] 0.0487% [at 3.72 µM] | fluorescence, % of fluorescent control [11] 0.0064% [at 3.72 µM] | fluorescence, % of Rose Bengal [12] -0.0248% [at 3.72 µM] | fluorescence, % of fluorescent control [13] -0.0345% [at 3.72 µM] | fluorescence, % of fluorescein control [14] 0.006% [at 3.72 µM] | activity change, negative = inhibition [17] -19.5% [at 7.04 µM]
